# Results as given in the supplement of paper PMC12350171.
# Where a name gives a salt, the structure may show the parent alone. Values without a mark were called inactive.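 How the source made its calls: active = AUC significantly below DMSO controls by Student t-fit with adjusted P under 0.01; inactive = not significantly reduced.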
# System: Haemophilus parainfluenzae
# Assay: growth AUC normalised to DMSO control (fraction of control); higher = less growth inhibition, active = hit call of the paper
# Conditions: 20 µM
# Outline: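 After two anaerobic passages, pathogens were added at a starting OD578 of 0.01 to pre-reduced mGAM plates holding compound at 20 μM with 1% DMSO; hemin and NAD were supplemented for Haemophilus parainfluenzae. Sealed with breathable membranes, plates were read at OD578 hourly for 24 h, in three biological replicates. The trapezoidal rule, applied up to the exponential-to-stationary transition, gave the growth-curve AUC, which was normalised to DMSO controls on the same plate.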
row,Structure (SMILES),growth AUC normalised to DMSO control
1,COC(=O)C1=C(C)NC(C)=C(C(=O)OCC(C)C)C1c1ccccc1[N+](=O)[O-] (centres undefined) [Nisoldipine],0.996
2,CCCCNc1ccc(C(=O)OCCOCCOCCOCCOCCOCCOCCOCCOCCOC)cc1 [Benzonatate],1
3,CN1CCC[C@@H]1CCO[C@](C)(c1ccccc1)c1ccc(Cl)cc1 [Clemastine fumarate],0.973
4,CCCC(CCC)C(=O)O [Valproic acid],1.04
5,CCN1CCN(C(=O)N[C@@H](C(=O)N[C@@H]2C(=O)N3C(C(=O)O)=C(CSc4nnnn4C)CS[C@H]23)c2ccc(O)cc2)C(=O)C1=O [Cefoperazone dihydrate],0.0355 (active)
6,CN1[C@@H]2CC[C@H]1C[C@@H](OC(=O)c1c[nH]c3ccccc13)C2 [Tropisetron hydrochloride],1
7,CC1(C)S[C@@H]2[C@H](NC(=O)[C@H](N)c3ccc(O)cc3)C(=O)N2[C@H]1C(=O)O [Amoxicillin],0.0371 (active)
8,CCC(C)(CN(C)C)OC(=O)c1ccccc1 (centres undefined) [Amyleine hydrochloride],1.01
9,CCCCC(O)c1ccccc1 (centres undefined) [Fenipentol],0.989
10,CCOC(=O)[C@@](C)(N)Cc1ccc(O)c(O)c1 [Methyldopate hydrochloride],0.995
11,O=C(N[C@H](CO)[C@H](O)c1ccc([N+](=O)[O-])cc1)C(Cl)Cl [Chloramphenicol],0.0445 (active)
12,CC[C@H](C)C(=O)O[C@H]1CCC=C2C=C[C@H](C)[C@H](CC[C@@H]3C[C@@H](O)CC(=O)O3)[C@H]21 [Mevastatin],0.978
13,Cc1ccccc1N1C(=O)c2cc(S(N)(=O)=O)c(Cl)cc2NC1C (centres undefined) [Metolazone],0.966
14,"CC(C)Cc1ccc([C@H](C)C(=O)O)cc1 [(S,+) Ibuprofen]",0.941
15,CCC(=O)O[C@]1(C(=O)CCl)[C@@H](C)C[C@H]2[C@@H]3CCC4=CC(=O)C=C[C@]4(C)[C@@]3(F)[C@@H](O)C[C@@]21C [Clobetasol propionate],1.47
16,CCCCOc1ccc(CC(=O)NO)cc1 [Bufexamac],1
17,COC(=O)[C@H]1[C@H]2C[C@@H]3c4[nH]c5cc(OC)ccc5c4CCN3C[C@H]2C[C@@H](OC(=O)c2cc(OC)c(OC)c(OC)c2)[C@@H]1OC [Reserpine],1.07
18,C=CCN1CCCC1CNC(=O)c1cc2nn[nH]c2cc1OC (centres undefined) [Alizapride hydrochloride],1
19,Cc1ccc(N(CC2=NCCN2)c2cccc(O)c2)cc1 [Phentolamine hydrochloride],1.05
20,C[C@H](O)C(=O)Nc1c(I)c(C(=O)NC(CO)CO)c(I)c(C(=O)NC(CO)CO)c1I [Iopamidol],1.07

row,Structure (SMILES),growth AUC normalised to DMSO control
1,CC(=O)[C@H]1CC[C@H]2[C@@H]3C=CC4=CC(=O)CC[C@@]4(C)[C@@H]3CC[C@]12C [Dydrogesterone],1.02
2,CCC(C)n1ncn(-c2ccc(N3CCN(c4ccc(OCC5COC(Cn6cncn6)(c6ccc(Cl)cc6Cl)O5)cc4)CC3)cc2)c1=O (centres undefined) [Itraconazole],1.09
3,C=CC1=C(C(=O)O)N2C(=O)[C@@H](NC(=O)/C(=N\O)c3csc(N)n3)[C@H]2SC1 [Cefdinir],0.176 (active)
4,O=C(c1ccc(F)cc1)C1CCN(CCn2c(=O)[nH]c3ccccc3c2=O)CC1 [Ketanserin tartrate hydrate],0.928
5,O=C(CCCN1CCC(O)(c2ccc(Cl)cc2)CC1)c1ccc(F)cc1 [Haloperidol],0.951
6,CC[N+](C)(CC)CCOC(=O)C1c2ccccc2Oc2ccccc21 [Methantheline bromide],1.04
7,CCCCCN(CCCCC)C(=O)C(CCC(=O)O)NC(=O)c1ccc(Cl)c(Cl)c1 (centres undefined) [Lorglumide sodium salt],0.982
8,"OC(CCN1CCCCC1)(c1ccccc1)C1CCCCC1 (centres undefined) [Trihexyphenidyl-D,L hydrochloride]",1.01
9,NS(=O)(=O)c1cc2c(cc1Cl)NCNS2(=O)=O [Hydrochlorothiazide],0.967
10,Nc1ccc(S(=O)(=O)Nc2ccnn2-c2ccccc2)cc1 [Sulfaphenazole],0.925
11,CN1C(C(=O)Nc2ccccn2)=C(O)c2sccc2S1(=O)=O [Tenoxicam],0.948
12,O=C(Nc1ccc([N+](=O)[O-])cc1Cl)c1cc(Cl)ccc1O [Niclosamide],0.046 (active)
13,CN(C)CC/C=C1/c2ccccc2COc2ccc(CC(=O)O)cc21 [Olopatadine hydrochloride],0.881
14,CSc1ccc2c(c1)N(CCC1CCCCN1C)c1ccccc1S2 (centres undefined) [Thioridazine hydrochloride],0.72 (active)
15,CNCC[C@@H](Oc1ccccc1C)c1ccccc1 [Tomoxetine hydrochloride],1.02
16,CC(=O)CC(c1ccc([N+](=O)[O-])cc1)c1c(O)c2ccccc2oc1=O (centres undefined) [Acenocoumarol],0.992
17,O=C(NCCO[N+](=O)[O-])c1cccnc1 [Nicorandil],0.987
18,CC1=C(/C=C/C(C)=C/C=C/C(C)=C\C(=O)O)C(C)(C)CCC1 [Isotretinoin],1.02
19,CN(C)CC/C=C1\c2ccccc2CSc2ccccc21 [Dosulepin hydrochloride],0.865
